# Assay results: article PMC8384837, “Expanding the binding specificity for RNA recognition by a PUF domain”
# Positions count from the first letter of the chain named.
# Key:
# Assay in all cases: yeast three-hybrid, YBZ-1, SC-Leu-His + 0.5 mM 3-AT, 4 days
# Details in all cases: tags: N-Gal4 AD-HA kept; label: inside an RPR1-promoter hybrid RNA with tandem MS2 sites; ssRNA
# PUM1 PUF domain R6-CFF = molecular target: T1, PUM1 PUF domain R6-CFF (Homo sapiens, UniProt Q14671 828-1176, N1043C;Y1044F;Q1047F)
# T1 sequence: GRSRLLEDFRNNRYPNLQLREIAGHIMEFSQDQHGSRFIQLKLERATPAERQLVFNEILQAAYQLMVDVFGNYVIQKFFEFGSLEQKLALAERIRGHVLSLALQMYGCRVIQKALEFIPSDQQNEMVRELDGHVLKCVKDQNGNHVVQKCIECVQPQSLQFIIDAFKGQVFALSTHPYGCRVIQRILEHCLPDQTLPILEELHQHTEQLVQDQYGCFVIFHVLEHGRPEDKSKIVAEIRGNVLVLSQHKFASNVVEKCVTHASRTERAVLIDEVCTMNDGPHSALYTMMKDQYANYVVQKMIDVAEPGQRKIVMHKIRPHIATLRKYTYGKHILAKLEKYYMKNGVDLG
# Procedure, shortened: (§1)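 Pumilio-1 PUF domain libraries, randomized (NNK) at the three base-contacting residues of each repeat, were co-expressed with matching RNA elements from a centromeric plasmid in strain YBZ-1 (LexA–MS2 coat fusion, HIS3 reporter). Transformants were plated on SC-Leu (input) and SC-Leu-His + 0.5 mM 3-AT (selection) for four days, and repeat regions were PCR-amplified and Illumina-sequenced. The interaction score is the log2 change in variant frequency from input to selection, with pseudocount 1 where absent.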
# PUM1 PUF domain R8-SHR = PUM1 PUF domain R8-SHR (Homo sapiens, UniProt Q14671 828-1176, N1122S;Y1123H;Q1126R)
# Procedure, shortened: as §1
# PUM1 PUF domain R2-NFP = PUM1 PUF domain R2-NFP (Homo sapiens, UniProt Q14671 828-1176, Y900F;Q903P)
# Procedure, shortened: as §1
# PUM1 PUF domain R5-SRT = PUM1 PUF domain R5-SRT (Homo sapiens, UniProt Q14671 828-1176, C1007S;Q1011T)
# Procedure, shortened: as §1
# PUM1 PUF domain R6-NYW = molecular target: T2, PUM1 PUF domain R6-NYW (Homo sapiens, UniProt Q14671 828-1176, Q1047W)
# T2 sequence: T1 sequence with C216N, F217Y, F220W
# Procedure, shortened: as §1
# PUM1 PUF domain R5-RRH = PUM1 PUF domain R5-RRH (Homo sapiens, UniProt Q14671 828-1176, C1007R;Q1011H)
# PUM1 PUF domain R5-RRH, sequence (Q14671 828-1176 C1007R/Q1011H): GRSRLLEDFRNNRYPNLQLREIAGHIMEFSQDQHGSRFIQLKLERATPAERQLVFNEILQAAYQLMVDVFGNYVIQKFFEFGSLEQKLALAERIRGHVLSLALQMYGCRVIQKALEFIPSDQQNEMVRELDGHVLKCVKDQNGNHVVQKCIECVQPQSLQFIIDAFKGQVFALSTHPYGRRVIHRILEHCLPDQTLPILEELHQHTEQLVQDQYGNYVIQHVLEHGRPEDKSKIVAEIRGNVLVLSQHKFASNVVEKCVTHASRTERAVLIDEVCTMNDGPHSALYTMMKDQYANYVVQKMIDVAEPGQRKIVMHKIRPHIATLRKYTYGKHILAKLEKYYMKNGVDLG
# Procedure, shortened: as §1
# PUM1 PUF domain R3-APD = PUM1 PUF domain R3-APD (Homo sapiens, UniProt Q14671 828-1176, C935A;R936P;Q939D)
# PUM1 PUF domain R3-APD, sequence (Q14671 828-1176 C935A/R936P/Q939D): as the sequence (Q14671 828-1176 C1007R/Q1011H) above, with C108A, R109P, Q112D, R180C, H184Q counted along it
# Procedure, shortened: as §1
# PUM1 PUF domain R8-RWW = PUM1 PUF domain R8-RWW (Homo sapiens, UniProt Q14671 828-1176, N1122R;Y1123W;Q1126W)
# PUM1 PUF domain R8-RWW, sequence (Q14671 828-1176 N1122R/Y1123W/Q1126W): as the sequence (Q14671 828-1176 C1007R/Q1011H) above, with R180C, H184Q, N295R, Y296W, Q299W counted along it
# Procedure, shortened: as §1
# PUM1 PUF domain R4-APC = PUM1 PUF domain R4-APC (Homo sapiens, UniProt Q14671 828-1176, N971A;H972P;Q975C)
# PUM1 PUF domain R4-APC, sequence (Q14671 828-1176 N971A/H972P/Q975C): as the sequence (Q14671 828-1176 C1007R/Q1011H) above, with N144A, H145P, Q148C, R180C, H184Q counted along it
# Procedure, shortened: as §1
# PUM1 PUF domain R8-QFC = PUM1 PUF domain R8-QFC (Homo sapiens, UniProt Q14671 828-1176, N1122Q;Y1123F;Q1126C)
# PUM1 PUF domain R8-QFC, sequence (Q14671 828-1176 N1122Q/Y1123F/Q1126C): as the sequence (Q14671 828-1176 C1007R/Q1011H) above, with R180C, H184Q, N295Q, Y296F, Q299C counted along it
# Procedure, shortened: as §1
# PUM1 PUF domain R3-MRY = PUM1 PUF domain R3-MRY (Homo sapiens, UniProt Q14671 828-1176, C935M;Q939Y)
# PUM1 PUF domain R3-MRY, sequence (Q14671 828-1176 C935M/Q939Y): as the sequence (Q14671 828-1176 C1007R/Q1011H) above, with C108M, Q112Y, R180C, H184Q counted along it
# Procedure, shortened: as §1
# PUM1 PUF domain R3-QCD = PUM1 PUF domain R3-QCD (Homo sapiens, UniProt Q14671 828-1176, C935Q;R936C;Q939D)
# PUM1 PUF domain R3-QCD, sequence (Q14671 828-1176 C935Q/R936C/Q939D): as the sequence (Q14671 828-1176 C1007R/Q1011H) above, with C108Q, R109C, Q112D, R180C, H184Q counted along it
# Procedure, shortened: as §1
# PUM1 PUF domain R3-IWD = PUM1 PUF domain R3-IWD (Homo sapiens, UniProt Q14671 828-1176, C935I;R936W;Q939D)
# PUM1 PUF domain R3-IWD, sequence (Q14671 828-1176 C935I/R936W/Q939D): as the sequence (Q14671 828-1176 C1007R/Q1011H) above, with C108I, R109W, Q112D, R180C, H184Q counted along it
# Procedure, shortened: as §1
# PUM1 PUF domain R5-NSV = PUM1 PUF domain R5-NSV (Homo sapiens, UniProt Q14671 828-1176, C1007N;R1008S;Q1011V)
# Procedure, shortened: as §1
# PUM1 PUF domain R5-KLE = PUM1 PUF domain R5-KLE (Homo sapiens, UniProt Q14671 828-1176, C1007K;R1008L;Q1011E)
# Procedure, shortened: as §1
# PUM1 PUF domain R1-GYR = PUM1 PUF domain R1-GYR (Homo sapiens, UniProt Q14671 828-1176, S863G;R864Y;Q867R)
# PUM1 PUF domain R1-GYR, sequence (Q14671 828-1176 S863G/R864Y/Q867R): as the sequence (Q14671 828-1176 C1007R/Q1011H) above, with S36G, R37Y, Q40R, R180C, H184Q counted along it
# Procedure, shortened: as §1
sequence,measurement,setting,value
GGCUAGAACUAGUGGAUCCCCCGGCGCCCGGCGGCUCGAGCCCGGGUAAGUGUAAAUAGUCUGCAUGCCGCCGGGCGCCAUGCCUGCAGGUCGACUCUAGAAAACAUG,binding signal,PUM1 PUF domain R6-CFF,4.85 log2 enrichment (interaction score)
same,binding signal,PUM1 PUF domain R8-SHR,4.08 log2 enrichment (interaction score)
same,binding signal,PUM1 PUF domain R2-NFP,2.11 log2 enrichment (interaction score)
same,binding signal,PUM1 PUF domain R5-SRT,3.34 log2 enrichment (interaction score)
same,binding signal,PUM1 PUF domain R6-NYW,2.24 log2 enrichment (interaction score)
same,binding signal,PUM1 PUF domain R5-RRH,1.96 log2 enrichment (interaction score)
same,binding signal,PUM1 PUF domain R3-APD,4.44 log2 enrichment (interaction score)
same,binding signal,PUM1 PUF domain R8-RWW,4.93 log2 enrichment (interaction score)
same,binding signal,PUM1 PUF domain R4-APC,4.14 log2 enrichment (interaction score)
GGCUAGAACUAGUGGAUCCCCCGGCGCCCGGCGGCUCGAGCCCGGGUAAGCGUAAAUAGUCUGCAUGCCGCCGGGCGCCAUGCCUGCAGGUCGACUCUAGAAAACAUG,binding signal,PUM1 PUF domain R8-SHR,3.61 log2 enrichment (interaction score)
same,binding signal,PUM1 PUF domain R8-RWW,5.89 log2 enrichment (interaction score)
same,binding signal,PUM1 PUF domain R8-QFC,3.87 log2 enrichment (interaction score)
GGCUAGAACUAGUGGAUCCCCCGGCGCCCGGCGGCUCGAGCCCGGGUAAGUGUAAGUAGUCUGCAUGCCGCCGGGCGCCAUGCCUGCAGGUCGACUCUAGAAAACAUG,binding signal,PUM1 PUF domain R3-MRY,4.3 log2 enrichment (interaction score)
same,binding signal,PUM1 PUF domain R3-QCD,3.09 log2 enrichment (interaction score)
same,binding signal,PUM1 PUF domain R3-APD,6.54 log2 enrichment (interaction score)
same,binding signal,PUM1 PUF domain R3-IWD,4.83 log2 enrichment (interaction score)
GGCUAGAACUAGUGGAUCCCCCGGCGCCCGGCGGCUCGAGCCCGGGUAAGUGUACAUAGUCUGCAUGCCGCCGGGCGCCAUGCCUGCAGGUCGACUCUAGAAAACAUG,binding signal,PUM1 PUF domain R4-APC,1.88 log2 enrichment (interaction score)
GGCUAGAACUAGUGGAUCCCCCGGCGCCCGGCGGCUCGAGCCCGGGUAAGUGUUAAUAGUCUGCAUGCCGCCGGGCGCCAUGCCUGCAGGUCGACUCUAGAAAACAUG,binding signal,PUM1 PUF domain R5-NSV,2.21 log2 enrichment (interaction score)
same,binding signal,PUM1 PUF domain R5-KLE,2.51 log2 enrichment (interaction score)
GGCUAGAACUAGUGGAUCCCCCGGCGCCCGGCGGCUCGAGCCCGGGUAAGUGUGAAUAGUCUGCAUGCCGCCGGGCGCCAUGCCUGCAGGUCGACUCUAGAAAACAUG,binding signal,PUM1 PUF domain R5-NSV,0.18 log2 enrichment (interaction score)
same,binding signal,PUM1 PUF domain R5-RRH,1.47 log2 enrichment (interaction score)
GGCUAGAACUAGUGGAUCCCCCGGCGCCCGGCGGCUCGAGCCCGGGUAAGUGUAAAUUGUCUGCAUGCCGCCGGGCGCCAUGCCUGCAGGUCGACUCUAGAAAACAUG,binding signal,PUM1 PUF domain R1-GYR,2.71 log2 enrichment (interaction score)
